High-throughput results deposited in PubChem by National Center for Advancing Translational Sciences (NCATS).
CHX counter: affects cycloheximide protein synthesis inhibition readout, counter-screen. cell reporter, cycloheximide protein synthesis inhibition counterscreen. max response, %. 12% of 300,000 active. AID 2314; in the data active = max response mostly above about 13%, no sharp cut-off; inactive = mostly below about 14%; note: read at 38.3 µM for the half of the compounds with a filed dose; 0% is about no effect
NS1 inh: blocks influenza NS1 protein function | Potency, µM (doses to about 46.1 µM), inactives show at the top dose activity, positive = more growth | AID 2326 | 0.4% of 270,000 active; calls by dose curve; note: potency is the fitted concentration of half-maximal effect; actives are rising curves; nearly all actives have a fitted effect of over 50% in size
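Recovery from NS1-induced slow growth read by OD600 in budding yeast switched to galactose assay medium (pH 6.0, -URA) at 1:100 dilution. Compound 23 nl per well; the matching strain lacking NS1 serves as control.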
Shiga toxin inh: Shiga toxin inhibition | Vero cells, Shiga toxin protein synthesis inhibition reporter | inhibition, % at 38.7 µM | 9.2% of 290,000 active | AID 2315; in the data active = inhibition mostly above about 28%, no sharp cut-off; inactive = mostly below about 43%; note: 0% is about no effect
Giardia FBPA inh: blocks Giardia fructose-bisphosphate aldolase activity; A8B2U2; purified Giardia FBPA; Potency, µM (highest dose often 59.6 µM), inactives show at the highest dose activity, negative = inhibition, most hits filed as inhibitors; 0.71% of 290,000 active; note: potency is the fitted concentration of half-maximal effect; % is set by controls: 0 for no effect and ±100 for the full control effect; nearly all actives have a fitted effect of over 55% in size
Target sequence (A8B2U2 whole entry, looked up): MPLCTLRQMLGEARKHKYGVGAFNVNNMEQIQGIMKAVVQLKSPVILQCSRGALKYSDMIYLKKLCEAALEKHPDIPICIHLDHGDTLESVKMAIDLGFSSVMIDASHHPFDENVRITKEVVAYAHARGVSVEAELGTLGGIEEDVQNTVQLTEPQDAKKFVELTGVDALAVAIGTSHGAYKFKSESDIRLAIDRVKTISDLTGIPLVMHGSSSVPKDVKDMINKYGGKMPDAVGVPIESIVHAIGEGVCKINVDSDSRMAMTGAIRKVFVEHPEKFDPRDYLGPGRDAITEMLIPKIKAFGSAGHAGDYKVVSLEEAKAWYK
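Giardia FBPA (40 nM reagent) was preincubated 10 min at RT with compound (up to 57.5 uM final), then substrate plus GAPDH/TPI/NAD/arsenate coupling system with diaphorase/resazurin was added; resorufin fluorescence (525/598 nm) was read after 20 min.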
Pf growth 48h: P. falciparum growth inhibition at 48 hours (one generation). P. falciparum luciferase growth in erythrocytes, 48 h. Potency, µM (series often up to 28.7 µM), for inactives: top-dose activity change, negative = inhibition, usual class: inhibitors. 5.9% of 310,000 active; note: potency is the fitted concentration of half-maximal effect; % is set by controls: 0 for no effect and ±100 for the full control effect
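Compounds are pin-transferred into medium, infected erythrocytes (2% hematocrit, 0.1% parasitemia final) are added, and plates sit one parasite generation at 37 C in 5% CO2. Detection reagent is then added and luminescence measured.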
Pf growth 96h: P. falciparum growth inhibition at 96 hour, primary screen for plastid delayed-death inhibitors. P. falciparum luciferase reporter growth, 96 h. Potency, µM (top dose mostly 28.7 µM), for inactives: top-dose activity change, negative = inhibition, most hits filed as inhibitors. 6.9% of 320,000 active. AID 504834; note: potency is the fitted concentration of half-maximal effect; % is set by controls: 0 for no effect and ±100 for the full control effect
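Parasite growth measured via integrated firefly luciferase reporter in P. falciparum. Infected erythrocytes at 2% hematocrit, 0.05% parasitemia final were treated 96 hours at 37 C under 5% CO2, and luminescence was read.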
* hit, by the source's call; u = inconclusive; x = no result shown; + = active, no number; [ ] = another dose, or the depositor's remark. In the library only some 21% were active in any assay of this set; here they are far more common. Unless noted, calls come from the whole dose curve; as a rule, active = well fitted curve in the direction sought with a large enough effect; inconclusive = small, poorly fitted or top-dose-only effect, or another doubt; inactive = no such curve, though single readings can be large; an effect the other way counts as inactive or inconclusive.

SMILES	CHX counter	NS1 inh	Shiga toxin inh	Giardia FBPA inh	Pf growth 48h	Pf growth 96h
CCOC(=O)C1(Cc2cccc(OC)c2)CCCN(Cc2nccn2CC)C1 (stereo not given)	-3	1%	-4	-1%	u	12µM*
O=C(Nc1cccc(C(F)(F)F)c1)c1ccc2nc(-c3ccco3)c(-c3ccco3)nc2c1	13	5.6µM*	-27	u	u	x
Cc1cc(C)n2c(SC(C)C(=O)NC3(C#N)CCCCC3)nnc2n1 (stereo not given)	x	x	x	x	15%	u
CCCCNc1c(C(=O)OCC)c(C)nc2c1cnn2CC	x	-1%	x	-3%	u	15µM*
Cc1ccc(S(=O)(=O)N2CCCC2C(=O)NCc2ccncc2)cc1 (stereo not given)	-3	0%	-17	x	2%	u
O=[N+]([O-])c1ccc(N2CCN(c3ccc([N+](=O)[O-])cc3CO)CC2)c(CO)c1	-3	-1%	3	2%	u	u
CCC(=O)N1CCc2cc(Br)cc(S(=O)(=O)CCC(=O)NCCOC)c21	-3	1%	-13	1%	x	x
CCOC(=O)N1CCC(NS(=O)(=O)c2ccc3c(c2)OCC(=O)N3)CC1	-4	u	2	-7%	31%	u
CCN1C(c2ccccc2)C(C)C(=O)C(C)C1c1ccccc1 (stereo not given)	4	-9%	24	0%	12µM*	9.3µM*
Cc1cccc(Nc2ccc([N+](=O)[O-])cc2C(=O)O)c1	28*	-25%	-7	-12%	9%	10%
O=C(c1cc(-c2ccccc2Cl)on1)N1CCCC1	14*	-3%	33	-2%	0%	324%
O=C(CSc1ccc(-c2cccs2)nn1)N1CCCCCC1	20*	1%	44*	4%	35%	u
Cn1c(-c2cnn(-c3ccccc3)c2-n2cccc2)n[nH]c1=S	8	x	-3	0%	-30%	u
COc1ccc(-c2nc3cnc(N(C)C)nc3n(Cc3ccc(F)cc3)c2=O)cc1	x	x	x	18%	x	x
COc1ccc(N2CCN(CC(=O)c3ccc(O)c(C)c3O)CC2)cc1	-1	-6%	-8	-5%	u	u
c1nc2n(n1)C1=C(CCCC1)C1(CCCCC1)N2	9	x	8	5%	u	2.6µM*
COc1cccc(NC(=S)/C(=C(\[O-])c2ccc([N+](=O)[O-])cc2)[n+]2ccccc2)c1	24*	x	66*	-8%	0%	-13%
C=CCn1cnc2c(c1=O)c1nc3ccccc3nc1n2/N=C/c1cc(OC)c(OC)c(OC)c1	-1	6%	-21	0%	3.7µM*	5.9µM*
O=C(N/N=C/c1cccs1)c1ccccn1	33*	-15%	111*	-3%	363%	406%
O=C(Nc1ccc(Cl)cc1)/C(=C/c1ccc([N+](=O)[O-])cc1)c1nc2ccccc2s1	56*	-4%	115*	0%	2.1µM*	1.5µM*
CCN(CC)C(=O)CC(c1ccc(F)cc1)c1ccco1 (stereo not given)	-1	20%	-10	0%	u	-24%
Cc1nc2c(ccc3nc(NC(=O)C4CC4)sc32)s1	52*	x	85*	6%	35%	10%
COc1cc(Cl)c(C)cc1NC(=O)CSc1nc2ccccc2o1	-3	5%	5	9%	4%	10µM*
CCC(C(=O)NCCc1ccco1)n1nc(C)c2c(C)n(-c3ccccc3)nc2c1=O (stereo not given)	-3	7%	-2	x	-5%	14%
Nc1nc(N)c(N=Nc2ccc([As](=O)(O)O)c(O)c2)c(N)n1	x	-10%	x	x	x	x
C/C(=N\NC(=O)c1cccc(S(=O)(=O)Nc2cccc(Cl)c2)c1)c1cccs1	0	21%	-3	1%	13%	u
Cc1ccc(S(=O)(=O)C2(C(=O)N3CCN(c4ccccc4F)CC3)CC2)cc1	-6	-2%	-4	8%	23%	-15%
Cc1cc(C(=O)N/N=C2\CCCc3ccccc32)c(C)o1	26*	7%	51	-4%	89%	49%
CC(C)C(=O)Nc1sc2c(c1C#N)CCCCC2	24*	-6%	62*	u	25%	21%
